Results taken from PubChem BioAssay (NCI).
This is part of a sample that, as a whole, favours compounds with a hit. Of some 79,000 tested, about 15% had one in any assay. Unmarked numbers belong to inactive results. Active and inactive are the calls of the source. Rule as the data show it: active = growth inhibition above about 70%; inactive = the rest.

Assays:
[1] = NCI Yeast Anticancer Drug Screen. Data for the rad50 strain (AID 155);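 also: 0% = growth of vehicle-only cultures of the same strain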; settings: S. cerevisiae rad50 strain growth inhibition; at 50.0 µM; hits give high values
Method in brief: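 Genetically altered yeast (DNA repair pathway); compound treatment; growth inhibition vs vehicle ctrl.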

[2] = NCI Yeast Anticancer Drug Screen. Data for the mec2-1 strain (AID 157); settings: S. cerevisiae mec2-1 strain, at 50.0 µM, hits give high values
Method in brief: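 Test agents were screened against the mec2-1 yeast strain, with defined DNA repair or cell cycle alteration. Growth was scored as inhibition against vehicle-only controls.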

[3] = NCI Yeast Anticancer Drug Screen. Data for the sgs1 mgt1 strain (AID 161);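 also: 0% = growth of cultures given vehicle only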; settings: S. cerevisiae sgs1 mgt1 strain, at 50.0 µM, hits give high values
Method in brief: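 Genetically altered yeast, compound exposure, growth inhibition relative to vehicle.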

[4] = NCI Yeast Anticancer Drug Screen. Data for the cln2 rad14 strain (AID 165);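 also: 0% = growth equal to vehicle treated cultures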; settings: S. cerevisiae cln2 rad14 strain, at 50.0 µM, hits give high values
Method in brief: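 Growth of compound-exposed yeast (cln2 rad14 genotype) measured and expressed as inhibition relative to vehicle.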

[5] = NCI Yeast Anticancer Drug Screen. Data for the bub3 strain (AID 167); settings: S. cerevisiae bub3 mutant strain, at 50.0 µM, hits give high values
Method in brief: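 Yeast carrying a defined mutation is treated with each compound, and growth is compared with that of vehicle-exposed cells to give inhibition.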

[6] = NCI Yeast Anticancer Drug Screen. Data for the mlh1 rad18 strain (AID 175); settings: S. cerevisiae mlh1 rad18 strain growth inhibition; at 50.0 µM; hits give high values
Method in brief: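 In this whole-cell yeast screen, a strain with altered DNA damage repair is challenged with compound, and its growth is measured against matched vehicle-treated controls.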

Structure (SMILES) | growth inhibition [1] | growth inhibition [2] | growth inhibition [3] | growth inhibition [4] | growth inhibition [5] | growth inhibition [6]
O=C(Nc1ccc(Cl)cc1C(=O)c1ccccc1)c1ccc([N+](=O)[O-])cc1 | -1.4% | -3.1% | -0.5% | -40.1% | 4.2% | 12.8%
O=C(Cl)OC1CS(=O)(=O)CC1O (centres undefined) | -6.6% | 1% | -2.5% | -34.6% | 4.45% | 0.25%
O=[N+]([O-])c1cc(Cl)c(Cl)c([N+](=O)[O-])c1Cl | -7.05% | -18.3% | 6.4% | -23.8% | -1.95% | 6.8%
CCN(CC)C(=S)Cl | -35.4% | -29.4% | -0.5% | -2.15% | 19.1% | -24.5%
O=C(COc1ccc(Cl)c(Cl)c1)Nc1ccc[n+](CC(=O)Nc2ccc(S(=O)(=O)F)cc2)c1 | 32.4% | 41.4% | 32.5% | 96.7% (active) | 45% | 22.1%
COc1ccc(Oc2cc3c(cc2OC)CCN(C)C3)cc1 | 15.9% | 7.7% | 20.1% | -0.6% | -22.9% | -6.6%
O=NN(CCCl)C(=O)O | 5.55% | -9.05% | -5.25% | -42.8% | 10.9% | 11.9%
CNC1=C(N2CC2)C(=O)C(NC)=C(N2CC2)C1=O | 7.7% | 28.3% | 17.9% | 10.8% | 13.8% | 36.4%
C#CC(C)N1CCC2(CC1)C(=O)NCN2c1ccccc1 (centres undefined) | -19.3% | -6.1% | -15.7% | -2.85% | -4.05% | 0.65%
C1CCNCC1.COc1ccccc1C(=O)[CH-]C(=O)C(F)(F)F.COc1ccccc1C(=O)[CH-]C(=O)C(F)(F)F.COc1ccccc1C(=O)[CH-]C(=O)C(F)(F)F.COc1ccccc1C(=O)[CH-]C(=O)C(F)(F)F.[Eu+3] | 56.3% | 48.5% | 48.9% | 34.1% | 29.8% | 64.5%
O=C(NC(c1ccccc1)(c1ccccc1)c1ccccc1)N(CCCl)CCCl | 5.95% | 20.7% | 12.9% | 5.3% | 39.5% | -7.5%
Cn1cnnc1[N+](=O)[O-] | 1.75% | 5.85% | -11.4% | -1.1% | 3.25% | 15.7%
COc1cc(C)c(C(CC(=O)O)CC(=O)N(CCCl)CCCl)cc1C(C)C (centres undefined) | 60.4% | 4.3% | 20.1% | 28.2% | 4.5% | 57.6%
CCOP(=O)(OCC)/C(C#N)=C/c1ccc(C)o1 | -34.2% | -13.3% | -49.6% | -7% | -19.8% | -41.6%
CC(=O)O[C@H]1CC[C@]2(C)C3=C([C@@H](OO)C[C@H]2C1(C)C)[C@]1(C)CC[C@H]([C@H](C)CCCC(C)C)[C@@]1(C)CC3 | 13.1% | 4.4% | 14.7% | 20.9% | 8.45% | 25.3%
CC(N)C(=O)c1ccccc1 (centres undefined) | -2.75% | 5.2% | 6.9% | -38.2% | 15.3% | 1.25%
CCCCC[As](=O)(O)O | 12.2% | -6.4% | 1.2% | -5.6% | 4.3% | 7.95%
[O-][Cl+3]([O-])([O-])O.[O-][n+]1c2ccccc2nc2ccccc21.[Zn+2] | 58.1% | 36.1% | 18.6% | 14.8% | 28.3% | 41.5%
Nc1ccc(Oc2ccc(N)cc2)cc1 | 3.1% | 10% | 14.6% | 11.7% | 12.4% | 26.1%
CC(C)C(O)(C(=O)OCC1=CCN2CCC(O)C12)C(C)O (centres undefined) | 2.55% | 0.1% | 25.1% | 9.55% | 12.6% | 8.5%

Structure (SMILES) | growth inhibition [1] | growth inhibition [2] | growth inhibition [3] | growth inhibition [4] | growth inhibition [5] | growth inhibition [6]
CN(C)c1ccc([N+](=O)[O-])c([N+](=O)[O-])c1 | -14.8% | -12.5% | -7.75% | 7.95% | -12.4% | -3.05%
ClCCN(CCCN(CCCl)c1ccccc1)c1ccccc1 | 11.8% | 12.7% | 32.5% | -8.25% | -5.1% | -27.9%
O=CC1(c2ccccc2)CCNCC1 | -0.95% | 3.85% | 15.5% | 6.35% | 0.85% | 8.85%
CC(C)=CC1CC(=[N+]=[N-])C(=O)C1(C)C (centres undefined) | 33.5% | 7.1% | 17% | 16.9% | 4.05% | 28.6%
CCCCOP(O)(=S)OCCCC.[Y] | -20.9% | 2.95% | 4.2% | 25.4% | -8.6% | -2.75%
O=C(CN1C(=O)c2ccccc2C1=O)OCCNCCCl | 98.2% (active) | 96.5% (active) | 98.1% (active) | 95.9% (active) | 97.4% (active) | 98.5% (active)
CCCc1c(C#N)c(S)[nH]c(=S)c1C#N | 33.4% | 20.4% | 13.6% | -5.65% | 4.55% | 16.2%
C(=C\C1CC2CCCN2O1)/c1ccccc1 (centres undefined) | 39.9% | -20.5% | 15.2% | -23.4% | 2.45% | 11.2%
[Pd].c1ccc([PH+](CC[PH+](c2ccccc2)c2ccccc2)c2ccccc2)cc1.c1ccc([PH+](CC[PH+](c2ccccc2)c2ccccc2)c2ccccc2)cc1 | 24.8% | 12.8% | 59.5% | 15.1% | 15.7% | 24.2%
CCOP(=S)(OCC)S/C(C(=O)NC)=C(/C)O | 64.2% | 22.9% | 35.4% | 65.1% | 55.5% | 79.7% (active)
CCOC(=S)S.[Cu+2] | 2.55% | 4.1% | -2.85% | -33.6% | -36% | -17.1%
N#CC(C#N)=C(C#N)C#N | 14.1% | 4.6% | 1.9% | -25.9% | 0.05% | 6.25%
CCCCC(CC)COP(OCC(CC)CCCC)OCC(CC)CCCC (centres undefined) | 22.1% | -14.4% | -18.9% | -37.5% | -7.25% | -6.95%
C=CCOCN1c2cc(OC)c([C@@]3(C(=O)OC)C[C@@H]4CN(CCc5c3[nH]c3ccccc53)C[C@](O)(CC)C4)cc2[C@@]23CCN4CC=C[C@@](CC)([C@@H](OC(C)=O)[C@](O)(C(=O)OC)[C@H]12)[C@H]43 | -21.2% | -8.75% | 2.35% | 0.2% | -0.05% | -16.4%
CO[C@H](C)[C@](O)(C(=O)OCC1=CCN2CC[C@@H](O)[C@H]12)C(C)C | -11.4% | -37.6% | -8.8% | 1.25% | -23.8% | -13.6%
COc1cc(C=O)cc(OC)c1OC | 1.45% | -10.6% | 5.25% | -14.1% | -7.1% | -20.1%
S=C([SH2+])[SH2+].S=C([SH2+])[SH2+].[Pt+2].c1ccc(C[P+](c2ccccc2)(c2ccccc2)c2ccccc2)cc1 | 44.7% | 3.45% | 36.2% | -16.6% | 3.6% | -0.1%
CC[CH2][Sn]([Br])([CH2]CC(=O)OC)[CH2]CC(=O)OC | 16.5% | 4.2% | 50.1% | -19.9% | 9.85% | 12.1%
Cc1ccc(O)cc1Cl | -17.8% | -39% | -20.6% | -7.65% | -31.9% | 1.75%
